In PubChem BioAssay (NCATS):
Inconclusive results are not listed. The source made the active and inactive calls. Unless noted, calls follow the shape of the dose curve; as a rule, active = well fitted curve in the direction sought with a large enough effect; inconclusive = small, poorly fitted or top-dose-only effect, or another doubt; inactive = no such curve, though single readings can be large; an effect the other way counts as inactive or inconclusive.

Key:
[1] = AP1 Signaling Pathway (AID 357; active = well fitted curve in either direction with a large enough effect, not every such curve was filed as active;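 also: ME-180 reporter cells stimulated with EGF at its EC50 level; % is scaled to controls: 0 for no effect and ±100 for the full control effect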); details: ME-180 AP-1-bla reporter, EGF-induced, beta-lactamase ratio, 5 h; at 7.69 µM (top of the series) unless noted
Outline: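 Cells are seeded overnight, exposed to compound titrations and an EC50 level of EGF for 5 hours at 37 °C, then loaded with CCF4 dye for 2.5 hours. Beta-lactamase activity under the AP-1 element is read as a blue/green ratio.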

[2] = Stat Signaling Pathway (AID 446; active = well fitted curve in either direction with a large enough effect, not every such curve was filed as active;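 also: ME-180 cervical cancer cells given 40 pM IL-6 alongside compound; SIE-controlled beta-lactamase reporter measured as 460/530 nm FRET emission ratio; % is scaled to controls: 0 for no effect and ±100 for the full control effect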)
Outline: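 Normalization used AC90 stimulation (300 pM IL-6) and AC90 inhibition (125 nM pan-JAK inhibitor at 40 pM IL-6). The underlying signal is SIE-driven beta-lactamase in ME-180 cells after 5 h IL-6 exposure with compound.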

[3] = target: Glucocorticoid receptor (Homo sapiens) (UniProt P04150); experiment: GR-GFP Redistribution (AID 450;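 active = compounds whose dose series gives a full or clear partial fitted curve of increased nuclear translocation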; also: potency is read from the fitted curve at half-maximal effect); details: U2OS GR-GFP nuclear translocation, laser cytometry, 2 h
Chain of Glucocorticoid receptor (Homo sapiens) (P04150 whole entry, looked up, the tested form may be a part): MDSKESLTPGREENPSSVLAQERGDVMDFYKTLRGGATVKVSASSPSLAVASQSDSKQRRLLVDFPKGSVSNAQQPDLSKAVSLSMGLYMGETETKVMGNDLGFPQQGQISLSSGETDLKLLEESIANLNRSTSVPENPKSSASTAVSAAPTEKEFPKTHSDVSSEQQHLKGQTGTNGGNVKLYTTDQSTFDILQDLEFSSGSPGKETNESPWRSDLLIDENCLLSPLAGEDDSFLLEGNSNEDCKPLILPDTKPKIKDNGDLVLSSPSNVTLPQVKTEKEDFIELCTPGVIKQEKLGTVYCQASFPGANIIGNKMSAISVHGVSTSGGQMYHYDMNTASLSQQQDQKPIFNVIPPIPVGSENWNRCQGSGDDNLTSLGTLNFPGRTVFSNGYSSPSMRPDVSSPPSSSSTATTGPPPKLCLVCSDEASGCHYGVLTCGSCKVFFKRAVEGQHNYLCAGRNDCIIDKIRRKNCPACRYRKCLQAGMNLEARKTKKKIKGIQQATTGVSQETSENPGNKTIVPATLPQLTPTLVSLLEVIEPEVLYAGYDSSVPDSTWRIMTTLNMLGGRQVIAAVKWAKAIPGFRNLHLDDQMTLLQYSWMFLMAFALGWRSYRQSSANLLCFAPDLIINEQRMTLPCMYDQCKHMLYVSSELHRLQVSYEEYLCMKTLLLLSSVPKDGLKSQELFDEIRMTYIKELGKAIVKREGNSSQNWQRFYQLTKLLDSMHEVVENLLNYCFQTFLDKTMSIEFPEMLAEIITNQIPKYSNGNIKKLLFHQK

[4] = target: Glucocorticoid receptor (Homo sapiens) (UniProt P04150); experiment: GR-EFC Redistribution (AID 451; calls by dose curve; also: potency is read from the fitted curve at half-maximal effect); details: CHO-K1 GR-EFC translocation, beta-gal luminescence, 2 h
Outline: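 CHO-K1 cells stably expressing nuclear-localized β-gal enzyme acceptor and GR fused C-terminally to the enzyme donor fragment; ligand-driven nuclear translocation restores β-gal by complementation. Compounds titrated up to 46 uM final, 2 h at 37 °C; luminescence read.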

[5] = target: Mitogen-activated protein kinase 10 (Mus musculus) (UniProt Q61831); experiment: JNK3 AlphaScreen Assay (AID 530; active = well fitted curve in either direction with a large enough effect, not every such curve was filed as active;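 also: kinase came from lysate of stimulated human HepG2 cells; signal reports phosphorylation of biotinylated GST-cJun 1-79 at Ser73 with 10 µM ATP; % is scaled to controls: 0 for no effect and ±100 for the full control effect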)
Outline: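 Phosphorylation of biotinylated GST-cJun(1-79) at Ser73 is measured by AlphaScreen proximity luminescence. Enzyme is JNK3 in HepG2 lysates activated with interleukin-1beta and tumor necrosis factor alpha; ATP is 10 uM final.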

[6] = target: 3',5'-cyclic-AMP phosphodiesterase 4B (Homo sapiens) (UniProt Q07343); experiment: qHTS Assay for Inhibitors of PDE-IV (AID 607; active = well fitted activation curve with a large enough effect in the main read-out, with a control signal flat, not every such curve was filed as active; also: % of control where 0% means no effect)
Chain of 3',5'-cyclic-AMP phosphodiesterase 4B (Homo sapiens) (Q07343 whole entry, looked up): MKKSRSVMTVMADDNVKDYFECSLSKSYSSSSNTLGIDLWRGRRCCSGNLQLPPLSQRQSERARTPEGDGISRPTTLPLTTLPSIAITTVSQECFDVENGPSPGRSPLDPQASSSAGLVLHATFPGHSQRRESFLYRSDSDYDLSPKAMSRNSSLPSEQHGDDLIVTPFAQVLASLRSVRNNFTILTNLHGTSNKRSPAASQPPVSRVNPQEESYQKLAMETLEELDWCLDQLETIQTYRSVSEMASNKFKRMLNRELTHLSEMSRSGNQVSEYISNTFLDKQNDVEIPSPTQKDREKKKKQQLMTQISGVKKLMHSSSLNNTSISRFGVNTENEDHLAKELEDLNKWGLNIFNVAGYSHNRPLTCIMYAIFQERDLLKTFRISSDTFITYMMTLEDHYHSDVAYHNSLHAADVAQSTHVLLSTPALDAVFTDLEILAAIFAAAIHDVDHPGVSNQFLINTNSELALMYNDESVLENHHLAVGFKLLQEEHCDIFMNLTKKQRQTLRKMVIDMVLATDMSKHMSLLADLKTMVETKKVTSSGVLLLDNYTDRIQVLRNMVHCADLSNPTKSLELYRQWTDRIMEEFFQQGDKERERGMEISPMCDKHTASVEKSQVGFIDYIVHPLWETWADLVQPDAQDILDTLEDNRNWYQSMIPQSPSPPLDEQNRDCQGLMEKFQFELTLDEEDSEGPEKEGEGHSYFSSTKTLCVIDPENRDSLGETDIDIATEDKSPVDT
Outline: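 HEK293 ACTOne cells with CNG channel (1000/well), endogenous PDE4; membrane potential dye, compounds up to 22.9 uM final. Fluorescence Ex 535/Em 590; RO 20-1724 (100 uM final) as reference.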

[7] = target: Guanine nucleotide-binding protein G(i) subunit alpha-1 (Homo sapiens) (UniProt P63096); experiment: qHTS Assay for Inhibitors of RGS12 GoLoco Motif Activity (Green Fluorophore) (AID 879);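 also: 0% = labeled peptide with Gαi1 and full inhibition = labeled peptide alone without protein; negative values mean loss of peptide binding seen as reduced polarization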
Outline: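 A drop in FITC polarization marked displacement of the FITC-tagged RGS12 GoLoco peptide (10 nM) from Gαi1 (50 nM). Compounds were incubated 10 min at room temperature in Tris pH 7.5 buffer containing 150 mM NaCl, 0.1 mM GDP and 0.05% NP40; unlabeled peptide titration served as control.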

[8] = target: Cytochrome P450 3A4 (Homo sapiens) (UniProt P08684); experiment: qHTS Assay for Inhibitors and Substrates of Cytochrome P450 3A4 (AID 884); also: % is scaled to controls: 0 for no effect and ±100 for the full control effect; nearly all actives have a fitted effect of over 50% in size
Chain of Cytochrome P450 3A4 (Homo sapiens) (P08684 whole entry, looked up): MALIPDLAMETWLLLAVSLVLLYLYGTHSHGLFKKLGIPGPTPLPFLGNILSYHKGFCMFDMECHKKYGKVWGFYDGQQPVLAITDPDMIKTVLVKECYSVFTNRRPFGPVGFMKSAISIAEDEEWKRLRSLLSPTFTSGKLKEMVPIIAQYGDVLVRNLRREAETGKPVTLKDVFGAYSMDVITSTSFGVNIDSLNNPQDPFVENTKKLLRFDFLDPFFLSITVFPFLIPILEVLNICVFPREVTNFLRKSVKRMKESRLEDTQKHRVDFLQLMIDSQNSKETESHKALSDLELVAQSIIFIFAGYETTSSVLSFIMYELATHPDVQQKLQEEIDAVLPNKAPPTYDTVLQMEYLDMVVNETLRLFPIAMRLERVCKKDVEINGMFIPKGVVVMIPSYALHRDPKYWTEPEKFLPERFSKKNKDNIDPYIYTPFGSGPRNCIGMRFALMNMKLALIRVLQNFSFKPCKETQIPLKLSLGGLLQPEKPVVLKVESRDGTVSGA
Outline: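 Luminescent readout of luciferin produced by CYP3A4 (20 nM) dealkylation of Luciferin-PPXE, 25 uM (its KM). NADPH-driven reaction ran 60 min at RT after 10 min compound preincubation; data scaled to 57 uM ketoconazole as 100% inhibition.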

[9] = qHTS Assay for Identification of Small Molecule Agonists for Hypoxia Response Element Signaling Pathway (AID 914; active = well fitted activation curve with a large enough effect in the signal ratio, with a control signal flat, not every such curve was filed as active; the % refers to the signal ratio; also: % of control where 0% means no effect); details: ME-180 (cervical carcinoma) HRE-bla reporter, beta-lactamase ratio, CoCl2, 17 h; activation: hits give high values
Outline: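 HRE-bla ME-180 cells, overnight plating in Opti-MEM with 0.5% dialyzed FBS; cpd titration + EC50 CoCl2, 17 h, 37 degrees Celsius; CCF4 2.5 h RT; 460/530 nm ratio; AC50.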

[10] = qHTS Assay for Identification of Small Molecule Agonists for Thrombopoietin (TPO) Signaling Pathway (AID 917); also: % is scaled to controls: 0 for no effect and ±100 for the full control effect
Outline: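 Luciferase reporter (Glycoprotein IIb promoter) in IL-3-deprived Ba/F3 cells carrying human TPO receptor; compounds co-added with 26 pM TPO, incubated 24 h, 37 C. Steadylite luminescence measured after 10 min.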

[11] = target: Muscarinic acetylcholine receptor M1 (Rattus norvegicus) (UniProt P08482); experiment: qHTS Assay for Antagonists of Acetylcholine Muscarinic M1 Receptor: Measurement of IP-One Response (AID 944); also: nearly all actives have a fitted effect of over 75% in size
Chain of Muscarinic acetylcholine receptor M1 (Rattus norvegicus) (P08482 whole entry, looked up): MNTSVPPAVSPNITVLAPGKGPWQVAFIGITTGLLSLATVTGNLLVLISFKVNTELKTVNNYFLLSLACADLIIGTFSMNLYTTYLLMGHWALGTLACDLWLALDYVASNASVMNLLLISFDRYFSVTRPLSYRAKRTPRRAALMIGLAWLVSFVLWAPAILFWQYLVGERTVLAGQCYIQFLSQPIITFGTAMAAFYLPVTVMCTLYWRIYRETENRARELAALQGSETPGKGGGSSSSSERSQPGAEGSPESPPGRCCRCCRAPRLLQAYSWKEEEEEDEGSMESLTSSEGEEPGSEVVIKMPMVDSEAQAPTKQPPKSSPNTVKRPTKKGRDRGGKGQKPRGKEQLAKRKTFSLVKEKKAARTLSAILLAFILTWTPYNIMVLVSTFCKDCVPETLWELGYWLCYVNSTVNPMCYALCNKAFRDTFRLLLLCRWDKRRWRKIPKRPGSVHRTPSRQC
Outline: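 Antagonist mode with rat M1 receptor transfected into CHO cells. Compound is added first for 10 min, carbachol at its EC80 follows for 30 min, and lysis reagents then allow TR-FRET detection of accumulated IP1.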

[12] = target: Pyruvate kinase (Leishmania mexicana) (UniProt Q27686); experiment: qHTS Validation Assay for Inhibitors of Leishmania Mexicana Pyruvate Kinase (AID 945);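 also: 0% = DMSO only neutral control wells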
Outline: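 Luminescent ATP detection (PKLight) after a 1 h room-temperature reaction of 0.2 nM LmPYK E451W mutant with 0.5 mM PEP and 0.1 mM ADP at pH 7.2. Activity is normalized to DMSO-only control wells.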

[13] = target: Pyruvate kinase PKM (Homo sapiens) (UniProt P14618); experiment: qHTS Assay for Activators of Human Muscle Pyruvate Kinase (AID 954; active = well fitted curve in the direction sought with a large enough effect, not every such curve was filed as active;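 also: 0% = uninhibited enzyme and -100% = no enzyme or full thiadiazolimine inhibition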)
Chain of Pyruvate kinase PKM (Homo sapiens) (P14618 whole entry, looked up): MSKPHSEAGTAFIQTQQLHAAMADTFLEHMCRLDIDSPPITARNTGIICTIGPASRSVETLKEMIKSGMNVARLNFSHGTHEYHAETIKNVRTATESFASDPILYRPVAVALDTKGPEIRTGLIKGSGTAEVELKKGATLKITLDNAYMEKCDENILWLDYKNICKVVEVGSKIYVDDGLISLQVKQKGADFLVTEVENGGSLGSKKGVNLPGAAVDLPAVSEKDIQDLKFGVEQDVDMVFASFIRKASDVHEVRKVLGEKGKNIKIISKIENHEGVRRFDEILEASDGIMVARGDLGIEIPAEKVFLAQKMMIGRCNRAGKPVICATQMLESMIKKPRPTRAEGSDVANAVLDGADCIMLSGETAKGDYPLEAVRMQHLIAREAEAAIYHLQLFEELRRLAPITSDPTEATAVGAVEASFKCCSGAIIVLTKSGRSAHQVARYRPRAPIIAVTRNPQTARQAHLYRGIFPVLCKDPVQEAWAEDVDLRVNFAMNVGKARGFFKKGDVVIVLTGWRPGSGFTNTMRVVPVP
Outline: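 Compound pinned into substrate mix (0.5 mM PEP, 0.1 mM ADP), then 0.1 nM PKM2 added; 1 h, RT. Stop/detection luciferase reagent added, luminescence read. Normalized to no-inhibition and no-enzyme or reference-inhibitor controls.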

[14] = target: Alpha-galactosidase A (Homo sapiens) (UniProt P06280); experiment: Counterscreen for Glucocerebrosidase Inhibitors: qHTS Assay for Human alpha-Galactosidase at pH 4.5 (AID 992); also: 0% is about no effect
Outline: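 Steps: enzyme (2 nM final), then compound across 0.7 nM to 77 uM, then 80 uM fluorogenic galactopyranoside substrate; incubate 20 min at room temperature; quench at pH 10; measure fluorescence at 365/440 nm.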

[15] = target: alpha-glucosidase (Oryza sativa, rice) (UniProt Q653V4); experiment: Counterscreen for Glucocerebrosidase Inhibitors: qHTS Assay for Rice alpha-Glucosidase at pH 5.0 (AID 997);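 also: 0% = full activity with enzyme and -100% = basal without enzyme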
Outline: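 Endpoint fluorogenic assay at pH 5.0: compounds (0.7 nM to 77 uM) titrated against 4 nM rice enzyme and 400 uM 4-MU-alpha-glucoside for 20 min at room temperature; NaOH/glycine stop, read ex 365/em 440 nm, Hill-fitted AC50.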

[16] = target: DNA repair nuclease/redox regulator APEX1 (Homo sapiens) (UniProt P27695); experiment: qHTS Validation Assay for Inhibitors of the Human Apurinic/apyrimidinic Endonuclease 1 (APE1) (AID 1705)
Outline: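 Activity read as rising fluorescence (598 nm emission, 525 nm excitation) from incision of a TAMRA/BHQ-2 duplex carrying a THF abasic site (50 nM). Compound and enzyme sat 15 min at RT before substrate start; signal change between first and third 60-s reads.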

[17] = Counterscreen for APE1 Inhibitors: Fluorescent Dye Displacement Validation Assay (AID 1707);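 also: plate controls were ThO with dsDNA and no compound for no effect and ThO without dsDNA for full effect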
Outline: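 Reaction mixture of 250 nM Thiazole Orange and 50 nM double-stranded abasic-site DNA was dispensed, compounds were pin-transferred, and fluorescence was read at endpoint (480 nm ex, 540 nm em). Reduced fluorescence indicated dye displacement by DNA binding.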

[18] = qHTS for differential inhibitors of proliferation of Plasmodium falciparum line 7G8 (AID 1815);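 also: parasite growth measured after three days of incubation; plate controls were vehicle wells for no effect and reference inhibitor wells for full effect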
[19] = qHTS for differential inhibitors of proliferation of Plasmodium falciparum line GB4 (AID 1816); details: Potency: Plasmodium falciparum GB4 proliferation inhibition;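 also: parasite growth measured after 72 h incubation; 0% = vehicle DMSO and -100% = reference inhibitor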
[20] = qHTS for differential inhibitors of proliferation of Plasmodium falciparum line 3D7 (AID 1876);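 also: parasite growth measured after three days of culture; 0% = vehicle wells and -100% = reference inhibitor wells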
[21] = qHTS for differential inhibitors of proliferation of Plasmodium falciparum line D10 (AID 1877);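 also: parasites grown with compound for 72 h before DNA staining; plate controls were vehicle wells for no effect and reference inhibitor wells for full effect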
[22] = qHTS for differential inhibitors of proliferation of Plasmodium falciparum line Dd2 (AID 1882); details: Potency: Plasmodium falciparum Dd2 proliferation inhibition;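 also: plate controls were DMSO vehicle for no effect and 0.29 µM artemisinin for full effect; nearly all actives have a fitted effect of over 65% in size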
Outline: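 SYBR Green DNA fluorescence (ex 485, em 535 nm) after overnight lysis quantifies parasite growth; compound exposure lasted 72 h at 37 C on infected red cells at 2.5% hematocrit, 0.3% parasitemia (final). Artemisinin 0.29 uM and vehicle wells define normalization.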

[23] = qHTS for differential inhibitors of proliferation of Plasmodium falciparum line W2 (AID 1883); details: Potency: Plasmodium falciparum W2 proliferation inhibition;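 also: parasites grown with compound for 72 h before lysis and staining; 0% = vehicle wells and -100% = control inhibitor wells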
[24] = qHTS for differential inhibitors of proliferation of Plasmodium falciparum line HB3 (AID 1886); details: Potency: Plasmodium falciparum HB3 proliferation inhibition;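 also: parasites grown with compound for 72 h before SYBR Green readout; plate controls were vehicle for no effect and reference inhibitor for full effect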
[25] = qHTS Assay for Modulators of Human Peripheral Myelin Protein 22 (PMP22) Expression/Activity (AID 1967; active = well fitted curve in the direction sought with a large enough effect in the signal ratio; the % refers to the signal ratio;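 also: 0% = untreated cells and 100% end not stated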)
Outline: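 Readout is the corrected green/red luminescence ratio after 24 h compound exposure, normalised to untreated cells (0%). Engineered MSC80 mouse Schwann cells express green luciferase from the mouse Pmp22 promoter and red luciferase from EF-alpha as internal control.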

[26] = target: Ferritin light chain (Equus caballus) (UniProt P02791); experiment: qHTS Validation Assay for Identification of Novel General Anesthetics (AID 2323); also: % is scaled to controls: 0 for no effect and ±100 for the full control effect
Chain of Ferritin light chain (Equus caballus) (P02791 2-175 limits assumed): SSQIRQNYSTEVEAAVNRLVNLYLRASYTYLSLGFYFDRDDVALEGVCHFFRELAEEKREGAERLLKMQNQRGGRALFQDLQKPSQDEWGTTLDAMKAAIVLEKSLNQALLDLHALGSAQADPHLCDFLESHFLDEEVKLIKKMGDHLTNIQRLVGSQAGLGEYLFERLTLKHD
Outline: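 Competitive displacement of the profluorescent anesthetic 1-AMA (50% saturated, PBS) from 10 uM apoferritin, 10 min, room temperature. Activity is normalized 380/535 nm fluorescence; concentration-response fitted with a four-parameter Hill equation.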

[27] = target: ATP-dependent DNA helicase Q1 (Homo sapiens) (UniProt P46063); experiment: qHTS Validation Assay for Inhibitors of RecQ-Like Dna Helicase 1 (RECQ1) (AID 2353);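 also: plate controls were DMSO vehicle for no effect and enzyme-free control for full effect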
Outline: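 RECQ1T1 50 nM; forked duplex (20 bp + 30-nt ss tails) 200 nM, ATP 2 mM final; pH 8.0, 2 mM MgCl2, 2.5 ug/ml poly(dI-dC); 15 min compound preincubation; discontinuous kinetic read over 2 h at RT.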

[28] = target: RecQ-like DNA helicase BLM (Homo sapiens) (UniProt P54132); experiment: qHTS Validation Assay for Inhibitors of Bloom's syndrome helicase (BLM) (AID 2364);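 also: plate controls were DMSO vehicle for no effect and enzyme-free control for full effect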
Outline: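 BLM 50 nM in 25 mM Tris-HCl pH 8.0, 5 mM NaCl, 2 mM MgCl2, 1 mM DTT, 0.01% Tween-20, 2.5 ug/ml poly(dI-dC); 15 min cpd preinc, RT. Start: 200 nM forked DNA + 2 mM ATP (final). TAMRA read, 2 reads 2 h apart.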

[29] = Validation screen for small molecules that induce DNA re-replication in MCF 10A normal breast cells (AID 463097); also: 0% is about no effect; nearly all actives have a fitted effect of over 60% in size
Outline: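 Read-out is Hoechst total nuclear intensity by fluorescence scanning imager, flagging increased high-DNA-content nuclei. Compounds were incubated with MCF 10A cells for 48 hr (37 C, 5% CO2) before 40 min staining.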

[30] = Quantitative high throughput screen for delayed death inhibitors of the malarial parasite plastid, 96 hour incubation (AID 488745);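 also: luciferase-expressing P. falciparum in erythrocytes at 2% hematocrit and 0.1% parasitemia; % is scaled to controls: 0 for no effect and ±100 for the full control effect; nearly all actives have a fitted effect of over 70% in size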
Outline: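 Readout is firefly luciferase luminescence from an integrated reporter in P. falciparum; lower signal marks inhibited growth. Cultures at 2% hematocrit and 0.1% parasitemia were treated with compound across two generations (96 h, 37 C, 5% CO2).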

[31] = Quantitative high throughput screen for delayed death inhibitors of the malarial parasite plastid, 48 hour incubation (AID 488752); also: % is scaled to controls: 0 for no effect and ±100 for the full control effect; nearly all actives have a fitted effect of over 65% in size
Outline: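 First, compound was pinned into RPMI 1640 medium containing 0.5% Albumax. Next, reporter-parasite-infected erythrocytes were added to 2% hematocrit and 0.1% parasitemia. After 48 h at 37 C under 5% CO2, luciferase detection reagent was added and luminescence read.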

[32] = target: M-phase phosphoprotein 8 (Homo sapiens) (UniProt Q99549); experiment: qHTS Validation Assay for Inhibitors for MPP8 Chromodomain Interactions with Methylated Histone Tails (AID 488949);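 also: AlphaScreen signal from MPP8 chromodomain bound to biotinylated H3K9me3 peptide; top concentration of the series differs between compounds; % is scaled to controls: 0 for no effect and ±100 for the full control effect; nearly all actives have a fitted effect of over 55% in size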
Outline: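 AlphaScreen proximity signal from streptavidin donor and Ni-chelate acceptor beads (10 ug/mL each) reported binding of MPP8 to trimethyl-K9 H3(1-18) peptide, both at 50 nM. The complex formed 30 min before a 30 min compound exposure at room temperature, in PBS pH 7.4.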

[33] = target: Transient receptor potential cation channel subfamily V member 1 (Homo sapiens) (UniProt Q8NER1); experiment: HTS Assay for Compounds that Act as Enhancers of the Vanilloid Receptor 1 (AID 488979); also: 0% is about no effect
Outline: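 TRPV1-expressing cells loaded with Fluo-8 calcium dye; compounds added and calcium influx read kinetically for 3 min (agonist phase), then capsaicin at EC20 added and read 2 min more for enhancement. Fluorescence ex 480/em 520 nm.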

[34] = target: Thyrotropin receptor (Homo sapiens) (UniProt P16473); experiment: qHTS Assay for Antagonists of the Thyroid Stimulating Hormone Receptor (AID 488980); also: 0% is about no effect
Chain of Thyrotropin receptor (Homo sapiens) (P16473 whole entry, looked up): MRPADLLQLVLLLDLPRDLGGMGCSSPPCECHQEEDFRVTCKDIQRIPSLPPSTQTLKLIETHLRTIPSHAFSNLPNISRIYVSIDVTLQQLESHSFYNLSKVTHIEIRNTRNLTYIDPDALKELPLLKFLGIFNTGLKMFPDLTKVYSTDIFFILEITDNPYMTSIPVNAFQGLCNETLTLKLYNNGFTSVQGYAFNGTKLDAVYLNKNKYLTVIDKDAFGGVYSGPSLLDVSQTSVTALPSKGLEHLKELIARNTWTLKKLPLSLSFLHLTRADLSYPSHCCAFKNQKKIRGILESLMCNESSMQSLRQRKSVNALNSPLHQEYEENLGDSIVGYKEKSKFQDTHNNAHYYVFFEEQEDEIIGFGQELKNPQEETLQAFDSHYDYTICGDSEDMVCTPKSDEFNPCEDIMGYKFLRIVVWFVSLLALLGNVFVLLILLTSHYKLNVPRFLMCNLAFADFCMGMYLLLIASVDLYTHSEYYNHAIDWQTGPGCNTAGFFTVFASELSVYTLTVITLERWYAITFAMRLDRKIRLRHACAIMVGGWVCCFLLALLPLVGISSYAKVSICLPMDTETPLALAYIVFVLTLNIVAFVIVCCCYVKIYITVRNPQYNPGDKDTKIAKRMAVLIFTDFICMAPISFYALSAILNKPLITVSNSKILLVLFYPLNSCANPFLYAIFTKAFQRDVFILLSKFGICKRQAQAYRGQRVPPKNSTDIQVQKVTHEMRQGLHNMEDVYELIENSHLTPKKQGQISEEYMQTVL
Outline: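 Inhibition of cAMP raised by EC80 TSH (4 nM final) was read by HTRF, with lysate cAMP competing against cAMP-d2 for cryptate antibody after 30 min at room temperature. The cells were transfected HEK293 held in phosphodiesterase inhibitor RO 20-1724 at 70 uM.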

[35] = target: Thyrotropin-releasing hormone receptor (Homo sapiens) (UniProt P34981); experiment: qHTS for Small Molecule Agonists and Allosteric Enhancers of Human TRH Receptor: Validation Screen for Agonists (AID 493127;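 active = calcium activation more than 3 SD above the typical response in the agonist read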;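 also: intracellular calcium rise by fluo-8 fluorescence before TRH EC20 addition; 0% is about no effect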); details: TRH receptor agonist cell assay; at 2 µM; hits give high values
Chain of Thyrotropin-releasing hormone receptor (Homo sapiens) (P34981 whole entry, looked up): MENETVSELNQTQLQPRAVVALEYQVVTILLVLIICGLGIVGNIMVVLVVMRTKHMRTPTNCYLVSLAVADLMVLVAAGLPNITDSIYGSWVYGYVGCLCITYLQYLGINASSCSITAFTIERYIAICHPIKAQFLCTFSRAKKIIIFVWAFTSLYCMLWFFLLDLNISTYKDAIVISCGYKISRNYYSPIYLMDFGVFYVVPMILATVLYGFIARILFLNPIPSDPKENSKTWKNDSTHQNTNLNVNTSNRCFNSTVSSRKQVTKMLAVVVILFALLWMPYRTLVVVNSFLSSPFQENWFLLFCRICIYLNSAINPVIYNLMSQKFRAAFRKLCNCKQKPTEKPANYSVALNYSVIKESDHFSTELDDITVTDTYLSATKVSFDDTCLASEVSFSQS
Outline: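 Compounds are added by online pintool to dye-loaded TRHR cells while fluorescence is recorded every second. A rise in calcium signal during the agonist read marks activation; a later 10 nM TRH addition (EC20) serves the separate enhancer mode.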

[36] = target: Galactokinase (Homo sapiens) (UniProt P51570); experiment: qHTS Validation Assay for Inhibitors of Human Galactokinase (GALK) (AID 493189); also: 0% is about no effect
Chain of Galactokinase (Homo sapiens) (P51570 whole entry, looked up): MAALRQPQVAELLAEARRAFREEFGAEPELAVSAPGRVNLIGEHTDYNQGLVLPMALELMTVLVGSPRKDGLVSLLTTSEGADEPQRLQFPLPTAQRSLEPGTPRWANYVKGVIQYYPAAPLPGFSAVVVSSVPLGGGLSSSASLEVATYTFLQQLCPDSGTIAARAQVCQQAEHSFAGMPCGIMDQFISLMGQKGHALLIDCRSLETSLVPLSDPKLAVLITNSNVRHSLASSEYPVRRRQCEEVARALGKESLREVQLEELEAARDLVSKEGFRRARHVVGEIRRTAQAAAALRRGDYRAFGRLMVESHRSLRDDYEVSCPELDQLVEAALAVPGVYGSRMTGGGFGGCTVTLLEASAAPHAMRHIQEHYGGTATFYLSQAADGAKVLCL
Outline: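 Inhibition was measured as remaining ATP, detected by luciferase luminescence after a 1 h room-temperature reaction. Final conditions: 5 nM GALK, 100 uM galactose, 35 uM ATP, pH 8.0 HEPES buffer.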

[37] = Validation screen for small molecules that induce DNA re-replication in SW480 colon adenocarcinoma cells (AID 504364); also: 0% is about no effect
Outline: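 Image-based qHTS: compounds were incubated with SW480 cells for 48 hr, nuclei stained with Hoechst, and per-nucleus fluorescence intensity scanned to flag cells with excess DNA content.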

O=S(=O)(O)C1CCNCC1
inactive: activity change, negative = inhibition [1] 5.14% [at 38 µM] | outcome [2] | Potency [3] > 46 µM | Potency [4] > 46 µM | Potency [5] | Potency [6] | Potency [7] | Potency [8] | activation [9] 1.41% | outcome [10] | Potency [11] | outcome [12] | outcome [13] | outcome [14] | outcome [15] | Potency [16] | outcome [17] | Potency [18] | Potency [19] | Potency [20] | Potency [21] | Potency [22] | Potency [23] | Potency [24] | outcome [25] | outcome [26] | outcome [27] | Potency [28] | Potency [29] | Potency [30] | Potency [31] | Potency [32] | outcome [33] | outcome [34] | activation [35] 0.125% | outcome [36] | Potency [37]
